# Test results reported in publication PMC7826789 (International Journal of Molecular Sciences, 2021).
smiles,measurement,setting,value
CCn1c(-c2nonc2N)nc2cncc(CNC3CCNCC3)c21 [SB-747651A],Kinases covered,PRK2,PRK2
COc1cc(Nc2cnc(C#N)c(O[C@H](C)CN(C)C)n2)ncc1-c1cnn(C)c1 [CCT244747],Kinases covered,PRKAA1,PRKAA1
NCC1CCC(CNc2nc(NCc3ccccc3OC(F)(F)F)ncc2[N+](=O)[O-])CC1 (centres unmarked) [BIRZ0518XX],Kinases covered,PRKCD,PRKCD
same,Kinases covered,PRKCE,PRKCE
same,Kinases covered,PRKCQ,PRKCQ
CCn1c(-c2nonc2N)nc2c(C#CC(C)(C)O)nc(OCCNC)cc21.Cl [GSK949675],Kinases covered,PRKCH,PRKCH
Cc1cccc(-c2nc(Nc3ccncc3)c3ccccc3n2)n1 [GW855857],Kinases covered,PRKD2,PRKD2
same,Kinases covered,PRKD3,PRKD3
COc1ccc2nc(-c3cccc(C)n3)nc(Nc3ccncc3)c2c1 [GSK204919],Kinases covered,PRKD2,PRKD2
CNc1nc(-c2ccc3c(N)n[nH]c3c2)cc(N2C[C@@H](C(=O)Nc3ccccc3)CC[C@H]2C)n1 [GSK2298859],Kinases covered,PRKX,PRKX
COc1cc(N2CCN(C(C)C)CC2)ccc1Nc1nc(Nc2ccc(F)cc2C(=O)NC[C@@H](O)CO)c2cc[nH]c2n1 [GSK1392956A],Kinases covered,PTK2B,PTK2B
